The campaign covered roughly 2,200 compounds. About 15 (0.7%) were called active.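 Rule for the calls: active = fitted half-maximal concentration for loss of luminescence signal no more than a set limit of log units above the top tested concentration; inconclusive = flat fit with 30 to 70% signal loss, or invalid fit; inactive = half-maximal concentration above that set limit.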 For the sample, actives were picked, then their nearest neighbours and some compounds at random.
Assay: ADP-Glo luciferase signal interference – biochemical, luminescence, cell-free, homogeneous, artefact control for GSK3beta inhibitor project, dose response (AID 434947);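 note: kinase-free counter screen of ADP-Glo detection reagents for GSK3beta hits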
Settings: Cell-free ADP-Glo reagents, 5 uM ADP

EC50, inactive:
COc1ccc(-c2nn(-c3ccccc3)cc2/C=C(\C#N)S(=O)(=O)c2ccccc2)cc1OC > 30 µM
O=C(Nc1cc(-c2ccccc2)[nH]n1)c1ccccc1 > 30 µM
COc1ccc2nc(Cl)cc(Cl)c2c1 > 30 µM
Cc1ccc(S(=O)(=O)NNC(=O)c2cccc(O)c2)cc1 > 30 µM
CS(=O)(=O)N(CCc1ccccc1)CC(=O)N1CCN(c2ccccc2F)CC1 > 30 µM
CN(C)S(=O)(=O)c1cc(NC(=O)COC(=O)Cc2ccc(Br)cc2)ccc1Cl > 30 µM
Cc1ccccc1-c1nc(CN2CCC(C(=O)N3CCN(c4ccccn4)CC3)CC2)c(C)o1 > 30 µM
COCCN(CC(=O)NCc1ccc(F)cc1)C(=O)CCC(=O)Nc1ccccn1 > 30 µM
CC(C(=O)NCc1ccccc1)n1cc([N+](=O)[O-])cn1 (stereo not given) > 30 µM
CS(=O)(=O)N(Cc1ccccc1)c1ccc(C(=O)Nc2ccccc2Sc2ccccc2)cc1 > 30 µM
CCNC(=S)Nc1ccc2cn[nH]c2c1 > 30 µM
Cc1ccc(S(=O)(=O)CC(=O)c2cc3cccc(C)c3oc2=O)cc1 > 30 µM
CC1(C)CC2CC(C)(CN2S(=O)(=O)c2ccc(C(=O)Nc3ccc(Cl)c(S(=O)(=O)N4CCOCC4)c3)cc2)C1 (stereo not given) > 30 µM
Cc1ccnc(SCCn2c(N3CCOCC3)nc3c2c(=O)[nH]c(=O)n3C)n1 > 30 µM
N#Cc1c(N)n(-c2cccc(O)c2)c2nc3ccccc3nc12 > 30 µM
Cc1ccc2nc3c(cc2c1)c(NC(=O)c1ccccn1)nn3CC(C)C > 30 µM
CCCn1nc(NC(=O)C(C)C)c2cc3cc(OC)ccc3nc21 > 30 µM
CCn1c(/C=C/N(C(C)=O)c2ccccc2)[n+](CC)c2ccc(Cl)cc21 > 30 µM
N#Cc1ccc(CSc2nnc(-c3ccncc3)o2)cc1 > 30 µM
COc1cccc(C(=O)Nc2ccc(C(=O)NCC(C)C)cc2)c1 > 30 µM
COCCn1c(SCC(=O)Nc2ccc(Cl)c(S(=O)(=O)N(C)C)c2)nc2ccccc21 > 30 µM
CCc1ccc(CNC(=O)C2CCC(=O)N(CCc3ccc(Cl)cc3)C2)nc1 (stereo not given) > 30 µM
CCn1c(SCC(=O)Nc2nccs2)nnc1C1CC1 > 30 µM
O=C(N/N=C/c1ccc(-c2ccc(Cl)c(C(=O)O)c2)o1)c1cc2c(ccc3ccccc32)o1 > 30 µM
COc1cccc(C(=O)Nc2nnc(C(C)C)s2)c1 > 30 µM
NNC(=O)CNC(=O)c1ccc(F)cc1 > 30 µM
O=C(O)c1ccccc1N/N=C\c1ccnc2ccccc12 > 30 µM
COc1ccccc1Nc1nc(N(C)c2ccccc2)nc(N)c1[N+](=O)[O-] > 30 µM
Cc1cc(NC(=O)/C=C/c2cccc(F)c2)n(-c2nc3ccccc3[nH]2)n1 > 30 µM
O=C(CS(=O)(=O)c1ccccc1)Nc1ncc([N+](=O)[O-])s1 > 30 µM
N/C(Cc1nc2ccccc2s1)=N\O > 30 µM
COc1ccc(-c2nn(-c3ccccc3)cc2CO)cc1OC > 30 µM
CC1=C(C(=O)Nc2ccccc2F)C(c2cccs2)C2=C(CCCC2=O)N1 (stereo not given) > 30 µM
Cn1c(=S)n(CCC(=O)O)c2ccccc21 > 30 µM
Cn1c(SCC(=O)NC2CCCCC2)nnc1-c1ccccn1 > 30 µM
Cc1ccnc(NC(=O)c2ccc([N+](=O)[O-])o2)c1 > 30 µM
CN(CCO)c1cc(N2CCC3(CC2)OCCO3)c2nonc2c1[N+](=O)[O-] > 30 µM
Nc1nc(NCCO)nc(NCC2CCCO2)c1[N+](=O)[O-] (stereo not given) > 30 µM
CCn1c(SCC(=O)Nc2ccc(Cl)cc2)nnc1C1CC1 > 30 µM
COc1ccc(C(=O)c2sc(Nc3ccccc3)nc2C)cc1 > 30 µM
NS(=O)(=O)c1ccc(CCNC(=O)CSc2nc3ccsc3c(=O)n2C2CC2)cc1 > 30 µM
COc1ccc(-c2nn(-c3ccccc3)cc2N)cc1 > 30 µM
Cc1cc([N+](=O)[O-])c(C)cc1-c1ccc(/C=N/n2cnnc2)o1 > 30 µM
Cc1nc(NCCCn2ccnc2)c2ccccc2n1 > 30 µM
COc1cc(C2OCC3C(c4cc(OC)c(OC)c(OC)c4)OCC23)cc(OC)c1OC (stereo not given) > 30 µM

From PubChem BioAssay AID434947 (Broad Institute, 2010)
